Laboratory results published in PubChem BioAssay (NCATS).
Where “and” joins values, the source holds several entries; their conditions need not be identical. Identical values can stand only once. Results filed as inconclusive are left out. Calls of active or inactive are those of the source. The call rests on the fitted dose curve; in most records, active means well fitted inhibition curve with a large enough effect; inconclusive means small, poorly fitted or top-dose-only effect; inactive means flat fitted curve, though single readings scatter.

Tests used:
SC27B = assay: qHTS profiling for inhibitors of Plasmodium falciparum proliferation (AID 504749); conditions: P. falciparum in erythrocytes, SYBR Green DNA, 72 h; series mostly up to 28.7 µM
How it was run: (§1)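 P. falciparum-infected erythrocytes (0.3% parasitemia, 2.5% hematocrit final) were exposed to compounds for 72 h at 37 C in 5% CO2, then lysed with SYBR Green buffer overnight at room temperature; parasite DNA fluorescence was normalized to artemisinin and DMSO controls.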

TAB109 = assay: as above; conditions: P. falciparum in erythrocytes, SYBR Green DNA, 72 h; series mostly up to 28.7 µM
How it was run: as §1

W2 = assay: as above; conditions: P. falciparum in erythrocytes, SYBR Green DNA, 72 h; series mostly up to 28.7 µM
How it was run: as §1

HaCat = assay: Cytotoxic Profiling of Annotated Libraries Using Quantitative High-Throughput Screening (AID 1296008); conditions: Five cell lines viability, CellTiter-Glo ATP luminescence, 48-72 h; max response: stronger effect = lower value; on max response: on the % scale 0 is the no-effect control and ±100 the full control effect
How it was run: (§2)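 Compounds were pin-transferred onto cells and incubated 48 or 72 hr at 37 degree Celsius, 95% humidity. CellTiter-Glo was added, plates sat 10 min at room temperature, then ATP-coupled luminescence was imaged as the viability read-out.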

NIH3T3 = assay: as above; conditions: Five cell lines viability, CellTiter-Glo ATP luminescence, 48-72 h; max response: stronger effect = lower value
How it was run: as §2

TAB113 = assay: qHTS profiling for inhibitors of Plasmodium falciparum proliferation (AID 504749); conditions: P. falciparum in erythrocytes, SYBR Green DNA, 72 h; series mostly up to 28.7 µM
How it was run: as §1

TAB165 = assay: as above; conditions: P. falciparum in erythrocytes, SYBR Green DNA, 72 h; series mostly up to 28.7 µM
How it was run: as §1

KB-3-1 = assay: Cytotoxic Profiling of Annotated Libraries Using Quantitative High-Throughput Screening (AID 1296008); conditions: Five cell lines viability, CellTiter-Glo ATP luminescence, 48-72 h; max response: stronger effect = lower value; on max response: on the % scale 0 is the no-effect control and ±100 the full control effect
How it was run: as §2
Further: nearly all actives have a fitted effect of over 60% in size.
Potency means the concentration at half of the fitted maximal effect.

O=C(O)c1cc(O)c(O)c(O)c1
inactive: Potency (SC27B) | Potency (TAB109)
active: Potency (W2) 5.36 µM

CN(C)c1ccc(N=NS(=O)(=O)O)cc1
inactive: max response (HaCat) -1.75% | max response (NIH3T3) 2.87%

N=c1ccn2c(n1)O[C@H]1[C@H](O)[C@@H](CO)O[C@H]12
inactive: Potency (SC27B) | Potency (TAB109) | Potency (TAB113) | Potency (TAB165) | Potency (W2) | max response (KB-3-1) 33.6%

CCCCC[C@H](O)/C=C/[C@@H]1[C@@H](C/C=C\CCCC(=O)O)[C@@H](O)C[C@H]1O
inactive: Potency (SC27B) | Potency (TAB109) | Potency (TAB113) | Potency (TAB165) | Potency (W2) | max response (KB-3-1) 4.45% and 3.57%

O=C1CN(/N=C/c2ccc(-c3ccc([N+](=O)[O-])cc3)o2)C(=O)N1
inactive: Potency (SC27B) | Potency (TAB109) | Potency (TAB113) | Potency (TAB165) | Potency (W2)

CN(C)[C@@H]1C(=O)C(C(=O)NCN2CCCC2)=C(O)[C@@]2(O)C(=O)C3=C(O)c4c(O)cccc4[C@@](C)(O)C3C[C@@H]12 (stereo partly drawn)
inactive: max response (HaCat) -12.7% | max response (NIH3T3) 1.26%

C=CCN1C(=O)C(CC(C)C)NC1=S (stereo not drawn)
inactive: Potency (SC27B) | Potency (TAB109) | Potency (TAB113) | Potency (TAB165) | Potency (W2)

O=c1cc(-c2ccccc2)oc2ccccc12
active: Potency (HaCat) 34 µM | Potency (KB-3-1) 0.199 µM

NC(=O)C(c1ccccc1)(c1ccccc1)[C@@H]1CCN(CCc2ccc3c(c2)CCO3)C1
active: Potency (W2) 1.69 µM

CO/N=C(\C(=O)N[C@@H]1C(=O)N2C(C(=O)O)=C(COC(C)=O)CS[C@H]12)c1csc(N)n1 (stereo in doubt)
inactive: max response (KB-3-1) -7.91%
